Results filed as inconclusive are left out. Where a call stands in place of a potency, no number is given. Active and inactive are the calls of the source. Calls follow the shape of the full dose curve.
These molecules were tested against Acetylcholinesterase (Homo sapiens) (UniProt P22303) (assay: Acetylcholinesterase (AChE) small molecule antagonists: fluorescence cell-based qHTS assay (AID 1347398; also: nearly all actives have a fitted effect of over 50% in size)). Conditions: SH-SY5Y cells; Potency: AChE activity; outcome: AChE activity; series mostly up to 115 µM.
Sequence of Acetylcholinesterase (Homo sapiens) (P22303 whole entry, looked up): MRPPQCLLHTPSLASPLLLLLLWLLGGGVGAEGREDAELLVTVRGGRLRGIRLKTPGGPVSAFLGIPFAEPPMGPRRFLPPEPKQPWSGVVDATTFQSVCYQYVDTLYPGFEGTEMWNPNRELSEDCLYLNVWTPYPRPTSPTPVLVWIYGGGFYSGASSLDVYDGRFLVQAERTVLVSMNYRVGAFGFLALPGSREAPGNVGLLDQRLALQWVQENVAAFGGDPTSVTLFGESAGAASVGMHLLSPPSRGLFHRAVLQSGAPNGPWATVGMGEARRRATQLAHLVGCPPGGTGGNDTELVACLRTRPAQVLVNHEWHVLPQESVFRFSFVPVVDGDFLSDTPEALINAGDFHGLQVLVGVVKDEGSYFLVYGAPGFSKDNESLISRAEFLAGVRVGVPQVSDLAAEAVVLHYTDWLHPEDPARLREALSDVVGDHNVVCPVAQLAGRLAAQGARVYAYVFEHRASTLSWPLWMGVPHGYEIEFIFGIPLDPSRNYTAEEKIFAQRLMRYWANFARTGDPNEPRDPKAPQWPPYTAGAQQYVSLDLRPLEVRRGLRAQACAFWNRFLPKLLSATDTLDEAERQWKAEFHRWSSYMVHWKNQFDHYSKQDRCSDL
How it was run: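 SH-SY5Y cells (2000/well), attached overnight, incubated with compound 30 min at 37 C. Acetylthiocholine plus Thiolite Green then added for 40 min at room temperature. Thiocholine fluorescence (Ex/Em 490/520 nm) reports cellular AChE activity.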
`O=C(O)COc1ccc2ccccc2c1` was tested, and the Potency was “inactive”.
With `COc1cc(OC)c2ccc(=O)oc2c1` the Potency was “inactive”.
`CCCCCCCCCCC=O` was tested, and the Potency was “inactive”.
In the case of `N#Cc1ccc(C2CCCc3cncn32)cc1` (stereo not given), the Potency is reported as “inactive”.
For `O=C(O)Cc1ccc(CCNS(=O)(=O)c2ccc(Cl)cc2)cc1`, the Potency was “inactive”.
With `NCCCN1CCOCC1` the Potency was “inactive”.
With `CCCCC(CC)C(=O)OC(C)C` (stereo not given) the Potency was “inactive”.
For `CCCc1ccc(N)cc1`, the Potency was “inactive”.
For `CO[Si](CCCNCCC[Si](OC)(OC)OC)(OC)OC`, the Potency was “inactive”.
In the case of `O=C(O)[C@@H]1[C@H]2C[C@H]3c4[nH]c5ccccc5c4CCN3C[C@@H]2CC[C@@H]1O`, the Potency is reported as “inactive”.
For `CN(C)CCCOc1nn(Cc2ccccc2)c2ccccc12`, the Potency was “inactive”.
In the case of `C=C(C)c1ccccc1`, the Potency is reported as “inactive”.
In the case of `C=C(C)C(=O)OCC`, the Potency is reported as “inactive”.
In the case of `Nc1ccccc1O`, the Potency is reported as “inactive”.
`O=C1OC(CN2CCOCC2)CN1/N=C/c1ccc([N+](=O)[O-])o1` (stereo not given) was tested, and the Potency was “inactive”.
`O=C(O)c1ccc(O)c(O)c1` was tested, and the Potency was “inactive”.
With `Cc1onc(-c2c(Cl)cccc2Cl)c1C(=O)N[C@@H]1C(=O)N2[C@@H]1SC(C)(C)[C@@H]2C(=O)O` the Potency was “inactive”.
For `CCOC(=O)CC(C)O` (stereo not given), the Potency was “inactive”.
In the case of `Cc1ccnc(N)c1`, the Potency is reported as “inactive”.
For `Cc1cccc(N(C)C)c1`, the Potency was “inactive”.
With `CC/C=C\CCCCO` the Potency was “inactive”.
In the case of `C/C(=C\C(C)CC(C)CC(C)C)C1CC(=O)OC1=O` (stereo not given), the Potency is reported as “inactive”.
`CC(=O)OCC(=O)[C@@]12OC(C)(C)O[C@@H]1C[C@H]1[C@@H]3C[C@H](F)C4=CC(=O)C=C[C@]4(C)[C@@]3(F)[C@@H](O)C[C@@]12C` was tested, and the Potency was “inactive”.
`CC(=O)NO` was tested, and the Potency was “inactive”.
With `CN1CCCN=C1COC(=O)C(O)(c1ccccc1)C1CCCCC1` (stereo not given) the Potency was “inactive”.
`CC12CCC(C(=O)C1=O)C2(C)C` (stereo not given) was tested, and the Potency was “inactive”.
With `O=C1CCCCCCCCCCC(=O)OCCO1` the Potency was “inactive”.
With `CC(C)(C)c1ccc(-c2ccc(C(C)(C)C)cc2)cc1` the Potency was “inactive”.
`CCCCC(CC)COC(=O)c1ccccc1O` (stereo not given) was tested, and the Potency was “inactive”.
`CCC1(C)NC(=O)NC1=O` (stereo not given) was tested, and the Potency was “inactive”.
`CN1CCCC1` was tested, and the Potency was “inactive”.
With `CCC(=O)C(=O)CC` the Potency was “inactive”.
In the case of `CCOc1ccccc1O[C@H](c1ccccc1)[C@H]1CNCCO1`, the outcome is reported as “inactive”.
In the case of `CC(C)(C)c1ccc(N)cc1`, the Potency is reported as “inactive”.
With `COc1ccccc1OCC(O)CN1CCN(CC(=O)Nc2c(C)cccc2C)CC1` (stereo not given) the Potency was “inactive”.
With `O=C1NC(=O)c2cc([N+](=O)[O-])ccc21` the Potency was “inactive”.
With `CC(=N\O)/C(C)=N/O` the Potency was “inactive”.
For `C1=CCC2CC=CC2C1` (stereo not given), the Potency was “inactive”.
`Nc1nnc(-c2ccc([N+](=O)[O-])o2)o1` was tested, and the Potency was “inactive”.
In the case of `CC(C)(C)c1ccccc1`, the Potency is reported as “inactive”.

Reference: PubChem BioAssay (Tox21)
